Only some compounds are listed: those with a hit (about 1.3% of all), similar ones and a draw of the others.
RGS4 inhibitor: blocks human RGS4-accelerated GTP hydrolysis; P49798; Transcreener GDP fluorescence polarization, RGS4-accelerated GTP hydrolysis; Potency, µM (titrated, usually from 114 µM), actives largely listed as inhibitors; 0.039% of 390,000 active; further: nearly all actives have a fitted effect of over 75% in size
Target sequence (P49798 whole entry, looked up): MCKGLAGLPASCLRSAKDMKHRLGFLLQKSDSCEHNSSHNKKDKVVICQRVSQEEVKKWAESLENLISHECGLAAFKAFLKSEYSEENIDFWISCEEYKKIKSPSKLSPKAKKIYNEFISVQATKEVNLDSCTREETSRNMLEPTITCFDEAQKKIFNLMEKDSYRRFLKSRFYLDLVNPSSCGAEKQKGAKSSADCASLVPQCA
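MLSMR compounds (23 nl, pin-transferred) preincubated 10 min at room temperature with a 500nM (2x) first reagent, then RGS4 at 900nM (2x) plus Transcreener GDP mix added; fluorescence polarization (620/688 nm) read before and after 90 min at 30 °C.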
EPAC1 antagonist: antagonists of human EPAC1 | EPAC1 GEF assay, Rap1b-BODIPY-GDP exchange fluorescence | 0.14% of 360,000 active | O95398 | Potency, µM (doses to about 115 µM), actives largely listed as inhibitors; further: nearly all actives have a fitted effect of over 50% in size
EPAC1 ag: EPAC1 (human) agonism; O95398; EPAC1 agonist qHTS, biochemical assay; response scale: 100% = response to 6.5 mM cAMP; Potency, µM (top dose mostly 154 µM), usual class: activators; 0.073% of 360,000 active; further: nearly all actives have a fitted effect of over 60% in size
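Multi-concentration qHTS readout: loss of Rap1B-bound BODIPY-GDP fluorescence driven by 100 nM EPAC1 with excess GDP (50 uM), monitored kinetically at room temperature; agonist response expressed relative to 6.5 mM cAMP.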
EPAC2 ag: agonists of human EPAC2 (RAPGEF4) | AID 720711 | Potency, µM (titrated, usually from 154 µM), most hits filed as activators | 0.079% of 360,000 active | EPAC2 activation, biochemical qHTS; response scale: 100% = 6.5 mM cAMP response | Q8WZA2; further: nearly all actives have a fitted effect of over 50% in size
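Compounds were added across a concentration range to EPAC2 (100 nM), RAP1B-BODIPY-GDP (250 nM) and GDP (50 uM). After 5 min at room temperature, fluorescence was recorded at 5-min intervals for 30 min.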
BRCA1 expr act: increases BRCA1 expression | Potency, µM (doses to about 46.1 µM), most hits filed as activators | MCF7-BRCA1-FFLuc reporter, luminescence, 48 h; response scale: scaled: vehicle 0%, 10 µM genistein 100% | AID 624202 | 1.1% of 380,000 active; further: nearly all actives have a fitted effect of over 80% in size
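Using MCF7 cells harboring a BRCA1 firefly luciferase reporter, plated 2 h before compound pinning, the screen measured luminescence after 48 h incubation. Responses were normalized to DMSO and 10 microM genistein, then fitted for concentration-effect.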
EPAC2 antag: antagonists of human EPAC2 | Potency, µM (top dose mostly 114 µM), actives largely listed as inhibitors | EPAC2 GEF exchange of Rap1B-BODIPY-GDP, fluorescence | 0.18% of 360,000 active | Q8WZA2; further: nearly all actives have a fitted effect of over 45% in size
Large screens that a line does not name were inactive. The call rests on the fitted dose curve; in most records, active means well fitted curve in the direction sought with a large enough effect; inconclusive means small, poorly fitted or top-dose-only effect, or another doubt; inactive means no such curve, though single readings can be large; an effect the other way counts as inactive or inconclusive.

COc1cc(/C=C/c2ccc3cccc(O)c3n2)ccc1O	BRCA1 expr act 11.2µM
CCNCCNC(=O)c1c(O)c2ccccc2n(CC)c1=O	none
Cc1ccc(Cn2ccnc2C(=O)Nc2ccccc2)cc1	BRCA1 expr act 12.6µM
CCOC(=O)c1sc(NC(=O)C(C)(C)C)cc1C	BRCA1 expr act 3.2µM
CC(=O)Nc1ccc(/C=C2\C=C(C(O)c3ccc(NC(C)=O)cc3)c3ccccc32)cc1 (configuration not stated)	none (no result: RGS4 inhibitor, EPAC1 antagonist, EPAC1 ag, EPAC2 ag, EPAC2 antag)
Cc1cccc(NC(=O)CN2C(=O)N/C(=C\c3ccccc3OCc3ccc(C(=O)O)cc3)C2=O)c1	EPAC1 antagonist 28.2µM
Cc1cccc(C(=O)NNC(=O)c2cccc(C)c2)c1	none
COc1ccccc1N1CCN(c2ccc3c(c2)S(=O)(=O)c2cccc(C(=O)NCC4CC4)c2C3=O)CC1	EPAC1 antagonist 22.4µM, EPAC2 antag inconclusive (no result: RGS4 inhibitor)
CC(C)=CC(=O)Nc1ccc(Cl)cc1	BRCA1 expr act 3.16µM
Cc1cc(=O)n(Cc2ccccc2)c2c1c(C)nn2C	none (no result: EPAC1 antagonist, EPAC1 ag, EPAC2 ag, BRCA1 expr act, EPAC2 antag)
O=C(CCN1C(=O)/C(=C/c2cccs2)SC1=S)Nc1ccc(C(=O)O)c(O)c1	EPAC1 antagonist 79.4µM
COc1ccc(C=CC(=O)c2cc(O)ccc2O)cc1	none
CCSc1nc2c(cnn2-c2ccccc2)c(=O)n1N	BRCA1 expr act 5µM
O=[N+]([O-])c1ccc2c(c1)C=C/C2=C\c1ccc(C=S)cc1	BRCA1 expr act 5.6µM (no result: RGS4 inhibitor, EPAC1 antagonist, EPAC1 ag, EPAC2 ag, EPAC2 antag)
CN(C)c1ccc(C=C2C=Cc3ccccc32)cc1	BRCA1 expr act inconclusive
COc1ccc(NC(=O)/C=C/c2ccccc2)cn1	BRCA1 expr act 8.9µM
COc1cc(Br)cc(C(=O)N2CCc3ccccc32)c1OC	EPAC2 antag 35µM (no result: RGS4 inhibitor)
O=C(N/N=C/C(Br)=C/c1ccccc1)c1ccccc1F	BRCA1 expr act inconclusive
O=C(c1ccc(Cl)cc1)N1CCc2ccccc21	none
CC(C)(O)C#Cc1ccc(C(=O)NC2CCCCC2)s1	BRCA1 expr act 11µM
COc1ccc(C2CC2/C(=N/OC(=O)c2cccs2)c2ccccc2)cc1 (configuration not stated)	BRCA1 expr act 7.1µM
COc1ccc(CCC(=O)Nc2c(-c3ccc(N(C)C)cc3)[nH][nH]c2=O)cc1	EPAC1 antagonist 50.1µM, EPAC2 ag inconclusive (no result: RGS4 inhibitor)
COc1ccc(NC(=O)Nc2cccc(OC)c2)cc1	EPAC1 antagonist inconclusive, BRCA1 expr act 11µM
CCOc1cc(S(=O)(=O)N(CC)CC)c(OCC)cc1-n1cnnn1	none
S=Cc1ccc(/C=C/c2ccnc3ccccc23)cc1	none (no result: RGS4 inhibitor, EPAC1 antagonist, EPAC1 ag, EPAC2 ag, EPAC2 antag)
CC(C)(C)NC(=O)N1CCN(c2nc3ccc(Cl)cc3s2)CC1	BRCA1 expr act 10µM
COCCCNC(=O)C(C#N)c1nc2ccccc2nc1N1CCN(Cc2ccccc2)CC1 (configuration not stated)	EPAC2 antag 79µM
COc1ccc(Cc2nc3ccc(C(=O)N4CCCN(C=O)CC4)cc3o2)cc1	none
Nc1nc(COC(=O)c2ccco2)nc(Nc2ccccc2)n1	none (no result: RGS4 inhibitor)
CC(C)Sc1nnc(-c2c[nH]c3ccccc23)n1C	BRCA1 expr act 7.1µM
Cc1cc(-n2c(C)cc(C(=O)CSc3ccccn3)c2C)no1	BRCA1 expr act 4µM
COc1ccc(C2=NOC(CNC(N)=S)C2)cc1 (configuration not stated)	BRCA1 expr act 3.16µM
CC(/C=N\NC(=O)c1cc(C)oc1C)=C\c1ccccc1	BRCA1 expr act 2µM
COc1ccc(NC(=S)Nc2cc(C)ccn2)c(OC)c1	none
OC(c1ccc(F)cc1)c1nc(-c2cnc3ccccc3c2)cs1 (configuration not stated)	BRCA1 expr act 11.2µM (no result: RGS4 inhibitor)
Cc1cc(C(=O)CSc2ccc(Cl)cc2)cc(C)c1OC(=S)N(C)C	BRCA1 expr act 5.01µM
CC(=O)c1ccccc1OCc1ccc(S(=O)(=O)Cc2ccccc2)cc1	none
CCOc1cc(-c2noc(N)c2C#N)cc(OCC)c1OCC	none
C/C(Cc1ccccc1)=N\NC(=O)c1cccnc1	EPAC1 antagonist inconclusive
CC(=O)/C=C1\C(=O)N(C)c2ccccc21	RGS4 inhibitor 18.9µM (no result: EPAC1 antagonist, EPAC1 ag, EPAC2 ag, BRCA1 expr act, EPAC2 antag)
CCOC(=O)c1sc(Nc2ccccc2Cl)nc1C	BRCA1 expr act 8.91µM
CC(OC(=O)C1=COCCO1)C(=O)NC1CCCCC1 (configuration not stated)	none (no result: RGS4 inhibitor)
CCc1ccc(S(=O)(=O)Nc2ccc(O)c3c(=O)cc(-c4ccccc4Cl)oc23)cc1	none
CC(=O)c1ccc(NC(=O)c2cc(Cl)sc2Cl)cc1	BRCA1 expr act 3.98µM
CCSc1nnc(NC(=O)c2ccccc2C)s1	BRCA1 expr act 10µM
CC1CCc2nc3sc4c(c3c(N)c2C1)CCCC4 (configuration not stated)	RGS4 inhibitor inconclusive, EPAC1 antagonist inconclusive, BRCA1 expr act inconclusive
CC(=O)NC1(C(F)(F)F)NC(=O)N(C2CCCCC2)C1=O (configuration not stated)	none
COc1ccc(-c2nc3ccccn3c2NCc2ccc3c(c2)OCO3)cc1	BRCA1 expr act 7.94µM
CCOc1ccc(C(=O)Nc2cc(C)on2)cc1	BRCA1 expr act inconclusive
Cc1cc(-n2c(C)cc(C(=O)CSc3nnnn3-c3ccccc3)c2C)no1	none
Clc1ccccc1C=NNc1ccccn1	none
Cn1c2ccccc2c2cc(/C=N/NC(=O)c3cc(O)ccc3O)ccc21	EPAC1 antagonist 56.2µM
CC(=O)Nc1cc[n+](CC(=O)c2cccc([N+](=O)[O-])c2)cc1	none
CN(C)CC(O)Cn1c2ccc(Br)cc2c2cc(Br)ccc21 (configuration not stated)	RGS4 inhibitor 0.67µM (no result: EPAC1 antagonist, EPAC1 ag, EPAC2 ag, BRCA1 expr act, EPAC2 antag)
Cc1c(CC(=O)NCCCC(=O)O)c(=O)oc2cc3occ(-c4ccccc4)c3cc12	none
N#C/C(=C\c1ccc(C(=O)O)cc1)c1nc2sc3c(c2c(=O)[nH]1)CCCC3	EPAC1 ag 32µM, EPAC2 ag 56µM
N=C(N)c1ccc(Cl)cc1	EPAC1 antagonist inconclusive
Cc1cc([N+](=O)[O-])ccc1NC(=O)C(C)NC1CCCCC1 (configuration not stated)	none

Source: PubChem BioAssay
